Compounds with a hit are over-represented: about 2.8% of the library has one in this group of screens.
POLB inh – blocks human DNA polymerase beta activity | Pol beta primer extension/strand displacement, fluorescence kinetic | Potency, µM (doses to about 114 µM), inactives show at the top dose activity change, negative = inhibition, usual class: inhibitors | actives 1.3% (n = 340,000); note: potency is the fitted concentration of half-maximal effect; % is set by controls: 0 for no effect and ±100 for the full control effect
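Reaction started by 50 nM substrate onto compound-treated Pol beta (10 nM, 15 min preincubation, room temperature); plates read at 0 min and 10 min. Normalized concentration-effect data fitted by four-parameter Hill equation.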
PI5P4Ka inh – inhibitors of human PI5P4K alpha. P48426. PI5P4Kalpha enzyme, ADP-Glo luminescence, 60 min; active compounds read low. max response, %. actives 1.2% (n = 330,000); active = max response of -50% or lower; inconclusive = between -30% and -50%; inactive = -30% or higher; note: value at the top dose of about 77 µM; % is set by controls: 0 for no effect and ±100 for the full control effect
Target sequence (P48426 whole entry, looked up): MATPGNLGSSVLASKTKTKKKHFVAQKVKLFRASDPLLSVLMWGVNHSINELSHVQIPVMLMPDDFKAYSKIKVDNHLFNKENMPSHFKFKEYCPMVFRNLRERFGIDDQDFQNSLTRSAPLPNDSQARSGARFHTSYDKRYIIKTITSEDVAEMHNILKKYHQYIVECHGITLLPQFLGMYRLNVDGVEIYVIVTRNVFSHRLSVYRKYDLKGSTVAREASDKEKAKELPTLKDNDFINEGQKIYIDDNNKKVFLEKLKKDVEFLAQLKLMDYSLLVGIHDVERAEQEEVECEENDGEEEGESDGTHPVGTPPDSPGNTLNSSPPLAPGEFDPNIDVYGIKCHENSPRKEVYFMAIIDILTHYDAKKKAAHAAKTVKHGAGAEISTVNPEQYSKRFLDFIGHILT
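Single end-point luminescence (ADP-Glo) quantified ADP from PI5P4Kalpha turnover; ATP 5 microM final, 1 h at RT, 0.1% CHAPS and 0.28 mM EGTA in HEPES pH 7.4.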
POLI inh – blocks human DNA polymerase iota activity | Potency, µM (top dose mostly 115 µM), inactives show at the top dose activity, negative = inhibition, usual class: inhibitors | actives 1% (n = 390,000) | AID 588590 | Pol iota fluorescent replication assay, 10 min | Q9UNA4; note: potency is the fitted concentration of half-maximal effect
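Fluorescent replication assay read twice, at 0 min and 10 min after adding 50 nM (final) substrate. Enzyme (10 nM) and compounds were first incubated 15 min at room temperature; enzyme-free buffer wells were negative controls.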
POLH inh – DNA polymerase eta (human) inhibition; AID 588591; actives 1.2% (n = 390,000); recombinant Pol eta, fluorescent DNA replication assay; Potency, µM (top dose mostly 114 µM), without a hit: at the top dose activity change, negative = inhibition, actives largely listed as inhibitors; Q9Y253; note: potency is the fitted concentration of half-maximal effect; % is set by controls: 0 for no effect and ±100 for the full control effect
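Fluorescent replication assay: 50 nM final substrate added after a 15 min room-temperature compound preincubation with 10 nM enzyme. Signal taken at 0 min and again at 10 min.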
POLK inh – blocks human DNA polymerase kappa activity; AID 588579; Potency, µM (top dose mostly 107 µM), inactives show at the top dose activity, negative = inhibition, hits mostly inhibitors; Q9UBT6; purified Pol kappa, fluorescent DNA synthesis assay, 10 min; actives 0.53% (n = 400,000); note: potency is the fitted concentration of half-maximal effect; % is set by controls: 0 for no effect and ±100 for the full control effect
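50 nM final substrate added after 15 min RT preincubation of 10 nM Pol kappa with compound; fluorescence read at 0 and 10 min.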
WRN helicase inh – inhibitors of human WRN helicase; AID 651768; Potency, µM (doses to about 114 µM), for the others: at the highest dose activity change, negative = inhibition, hits mostly inhibitors; actives 0.46% (n = 360,000); WRN helicase unwinding, fluorescent forked duplex, kinetic; note: potency is the fitted concentration of half-maximal effect; % is set by controls: 0 for no effect and ±100 for the full control effect; nearly all actives have a fitted effect of over 55% in size
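WRN at 20 nM final preincubated with compound 15 min at room temperature; reaction started with 100 nM fluorophore/quencher forked duplex oligonucleotide and 2 mM ATP final. Unwinding followed kinetically by red fluorescence (ex 525, em 598 nm).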
Starred values were filed as active, the others as inactive; ? = inconclusive; . = no result shown; [ ] = remark or other dose. Unless noted, calls come from the whole dose curve; as a rule, active = well fitted curve in the direction sought with a large enough effect; inconclusive = small, poorly fitted or top-dose-only effect, or another doubt; inactive = no such curve, though single readings can be large; an effect the other way counts as inactive or inconclusive.

SMILES	POLB inh	PI5P4Ka inh	POLI inh	POLH inh	POLK inh	WRN helicase inh
O=C(CSc1nc(-c2ccc(F)cc2)cs1)NC(=O)NCc1ccco1	?	.	50µM*	?	-41%	-12%[57.1 µM]
Oc1ccccc1-c1cc(-c2ccco2)[nH]n1	0%	.	?	-6%	-7%	-14%
COc1cc(/C=C2\SC(=S)N(NC(=O)c3ccccc3OC)C2=O)ccc1O	18µM*	-23	50µM*	?	-20%	16µM*
N#CC(=Cc1ccc(O)cc1)C(N)=C(C#N)C#N	.	-69*	79%	-8%	-1%	0%
O=C1NC(=O)/C(=C/c2cc3c(cc2Br)OCO3)S1	-18%	?	?	-12%	0%	-24%
CCOC(=O)Nc1ccc(C(=O)Oc2ccccc2)c(O)c1	3%	.	?	-11%	-13%	-5%
Cc1cc2oc3ccc(NCCCn4ccnc4)cc3c(=O)c2cc1C	.	4	22µM*	56µM*	-41%	-28%
COc1ccc(-c2nnc(SCC#CCO)o2)cc1OC	1%	-56*	-7%	-5%	-3%	8%
Cc1cc(C)c2c(=O)nc(SCc3ccccc3C)n(C3CC3)c2n1	-1%	.	-6%	-10%	-5%[60.1 µM]	.
COC(=O)c1ccccc1NC(=O)c1cnn2c1NC(=C1CC1)C=C2C(F)F	.	.	18%	.	3%	.
Cc1ccccc1C(=O)OCC(=O)NCc1ccco1	.	?	50µM*	?	-32%	?
COc1cc(-c2cccs2)cc(=O)c2c(C)oc(C)c12	14µM*	.	?	-9%	-17%	-14%[57.1 µM]
Cc1cc(C)c(Cn2c3ccccc3c3cnn(CC(=O)NC4CCC(C)CC4)c(=O)c32)c(C)c1 (centres undefined)	-2%	.	-1%	-26%	-17%	.
O=C(CSc1nc2[nH]c(=O)cc(O)c2s1)Nc1nncs1	.	-2	18%	3%	-14%	9%
CC(=O)N1CCc2cc(Br)cc(S(=O)(=O)N3CCC(C(=O)Nc4ccc(C(C)C)cc4)CC3)c21	0%	.	35µM*	-11%	?	.
O=C(CN1CCSc2ccccc21)NCc1ccccc1F	-5%	.	65%	-16%	-5%[60.1 µM]	.
Cc1ccc(NC(=O)CSc2nc(NS(=O)(=O)c3ccccc3)cc(=O)[nH]2)cc1	22µM*	?	?	22µM*	22µM*	50µM*
NS(=O)(=O)c1ccc(CCNC(=O)COC(=O)Cc2ccc([N+](=O)[O-])cc2)cc1	.	-20	8%	-8%	-2%	-2%
COc1ccc(/C=C2/C(=O)N(Cc3ccccc3)N=C2C)cc1	70%	10	22µM*	-18%	-3%	-34%[57.1 µM]
COc1ccc(NC(=O)Cn2nnc(-c3ccccc3NS(=O)(=O)c3ccc(OC)cc3)n2)cc1	9%	5	18%	-26%	-7%	-19%[57.1 µM]
Clc1ccc(-c2csc3ncnc(Sc4nnnn4-c4ccccc4)c23)cc1	.	.	-3%	.	6%	.
CC(=O)Nc1nnc(SCc2cc(=O)c3cccc(Cl)c3[nH]2)s1	5%	.	89µM*	-15%	-2%[60.1 µM]	.
O=C(CCn1cccc1)NCc1ccc2c(c1)OCO2	50µM*	-27	?	?	?	-22%[57.1 µM]
CCOC(=O)c1sc(N/N=C/c2cc(Br)c(O)c(OC)c2)nc1C	32µM*	?	?	35µM*	?	?
O=C(O)c1ccc2c(c1)C(=O)N(CCc1ccccc1)C2=O	19%	-65*	24%	-24%	-13%	0%
SMILES	POLB inh	PI5P4Ka inh	POLI inh	POLH inh	POLK inh	WRN helicase inh
CN(C)c1ccc(/C=C/c2ccnc3ccccc23)c(F)c1	.	.	17%	.	3%	.
O=S(=O)(/N=S1/CC=CCN1S(=O)(=O)c1ccccc1)c1ccccc1 (centres undefined)	11%	?	-1%	-5%	-16%	45µM*
CN(Cc1ccccc1)c1ccc(/C=C/c2sc3ccccc3[n+]2C)cc1	.	.	-6%	.	0%	.
CCC(=O)N1CCc2cc(Br)cc(S(=O)(=O)CCC(=O)Nc3ccc(Cl)cc3)c21	?	.	12%	-13%	6%	.
Cc1ccccc1N(CC(=O)NCCSCc1ccco1)S(C)(=O)=O	?	.	56µM*	-11%	-11%	-18%
COC(=O)c1cccc(-c2ccc(C(c3c(C)[nH][nH]c3=O)c3c(C)[nH][nH]c3=O)o2)c1	?	?	7.1µM*	-5%	-7%	?
O=C(Nc1sc2c(c1C(=O)NCc1ccccc1)CCCC2)c1cc(=O)c2cc(Cl)ccc2o1	-2%	.	-18%	-8%	-25%	.
CCOc1ccccc1N(CC(=O)NCCSCc1ccco1)S(=O)(=O)c1ccccc1	28µM*	-6	?	?	?	-35%
Cc1cccc(OCc2cc(=O)n3c(-c4ccccc4)csc3n2)c1C	28µM*	.	?	?	-34%	.
CCCn1c(SCc2nc(-c3ccc(OC)c(OC)c3)no2)nnc1-c1ccccc1	28%	.	20%	-7%	13%	.
COc1ccc(-c2cc(=O)[nH][nH]2)cc1OC	37%	.	1.3µM*	-17%	-3%	4%[57.1 µM]
c1ccc(-c2nc(-c3ccco3)n3ccccc23)cc1	35µM*	?	-6%	?	-8%	-24%
CC(=O)[C@@]1(O)[C@H](C)CC2C3CC=C4CC(OP(=O)(O)O)CC[C@]4(C)C3CC[C@@]21C (some centres undefined)	50µM*	-7	-4%	-21%	-2%	5%
CCc1cccc2c1NC(=O)[C@]21[C@@H]2C(=O)N(Cc3ccccc3)C(=O)[C@@H]2[C@@H]2CCCN21	?	-52*	?	22µM*	-18%	-12%[57.1 µM]
O=C(Nc1ccc(F)c(F)c1)c1cnn2c1NC(=C1CC1)C=C2C(F)F	.	.	-19%	.	-8%	.
Cc1cc2oc3ccc(NCCCN4CCOCC4)cc3c(=O)c2cc1C	.	-1	4%	-6%	-1%	-3%
COc1ccc(C(=O)COC(=O)CCn2c(C)csc2=O)c(OC)c1	.	-65*	.	?	.	-12%

Assay outcomes from PubChem BioAssay.
